# About 79,000 compounds went through this panel and 15% of them were active in at least one assay; those are over-represented in the sample as a whole. Unmarked numbers belong to inactive results. Active and inactive are the calls of the source. No stated cut-off is given here; in the data, active means growth inhibition above about 70%; inactive means the rest.
# Columns and labels:
# [1] = NCI Yeast Anticancer Drug Screen. Data for the wt1 strain (AID 149);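 further: 0% = growth of vehicle-treated wt1 cultures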; conditions: S. cerevisiae wt1 strain (SPY 50644) growth inhibition, active compounds read high
# Outline: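 Vehicle-normalised growth inhibition; strain wt1; compound exposure.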
# [2] = NCI Yeast Anticancer Drug Screen. Data for the rad50EPP+ strain (AID 151);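 further: 0% = growth of vehicle-treated control cultures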; conditions: S. cerevisiae rad50 mutant strain, active compounds read high
# Outline: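 Vehicle-normalised growth inhibition; rad50EPP+ yeast strain, altered in DNA damage repair, compound-treated.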
# [3] = NCI Yeast Anticancer Drug Screen. Data for the mgt1 strain (AID 153); conditions: S. cerevisiae mgt1 mutant growth inhibition, active compounds read high
# Outline: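 Vehicle-normalized growth inhibition is determined in mgt1 yeast, a strain selected for a defined alteration in DNA repair or cell cycle control.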
# [4] = NCI Yeast Anticancer Drug Screen. Data for the rad50 strain (AID 155);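 further: 0% = growth of vehicle-only cultures of the same strain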; conditions: S. cerevisiae rad50 strain growth inhibition, active compounds read high
# Outline: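 A DNA repair-deficient yeast mutant serves as the test organism; compound-induced growth inhibition is calculated against vehicle-treated cells.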
# [5] = NCI Yeast Anticancer Drug Screen. Data for the mec2-1 strain (AID 157); conditions: S. cerevisiae mec2-1 strain, active compounds read high
# Outline: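 Mutant yeast (mec2-1) grown with compound; growth inhibition relative to vehicle control reported.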
# [6] = NCI Yeast Anticancer Drug Screen. Data for the rad14 strain (AID 159);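 further: 0% = growth of vehicle-treated control cultures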; conditions: S. cerevisiae rad14 strain growth inhibition, active compounds read high
# Outline: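 Vehicle-treated cultures served as the baseline for growth inhibition of a DNA repair-mutant yeast strain exposed to each compound.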
# [7] = NCI Yeast Anticancer Drug Screen. Data for the sgs1 mgt1 strain (AID 161);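 further: 0% = growth of cultures given vehicle only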; conditions: S. cerevisiae sgs1 mgt1 strain, active compounds read high
# Outline: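 Percent growth inhibition was derived by comparing compound-exposed mutant yeast with vehicle-exposed cultures. The strain carries alterations in DNA damage repair.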
# [8] = NCI Yeast Anticancer Drug Screen. Data for the CLN2oe strain (AID 163);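 further: 0% = growth of vehicle-only control cultures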; conditions: S. cerevisiae CLN2oe strain, active compounds read high
# Outline: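 Compounds are applied to yeast harbouring a defined cell-cycle control change; reduced growth compared with vehicle-treated controls gives the value.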
# [9] = NCI Yeast Anticancer Drug Screen. Data for the cln2 rad14 strain (AID 165);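 further: 0% = growth equal to vehicle treated cultures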; conditions: S. cerevisiae cln2 rad14 strain, active compounds read high
# Outline: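 Readout is yeast growth inhibition versus vehicle-treated controls, using a strain with cln2 and rad14 alterations exposed to compound.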
# [10] = NCI Yeast Anticancer Drug Screen. Data for the bub3 strain (AID 167); conditions: S. cerevisiae bub3 mutant strain, active compounds read high
# Outline: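 Inhibition values come from growth of compound-treated mutant yeast normalised to vehicle-treated controls.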
# [11] = NCI Yeast Anticancer Drug Screen. Data for the wt2 strain (AID 169);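 further: 0% = growth of vehicle-treated yeast cultures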; conditions: S. cerevisiae wt2 strain growth inhibition, active compounds read high
# Outline: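 Against vehicle-treated controls, the growth of yeast exposed to each compound was compared, and the inhibition was recorded.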
# [12] = NCI Yeast Anticancer Drug Screen. Data for the mlh1 strain (AID 171);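 further: 0% = growth of vehicle-treated control cultures of the same strain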; conditions: S. cerevisiae mlh1 strain growth inhibition, active compounds read high
# Outline: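 Measured: yeast growth. Reference: vehicle-treated controls. Organism: strain with a defined alteration affecting DNA damage repair or cell cycle control, treated with compound.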
# [13] = NCI Yeast Anticancer Drug Screen. Data for the sgs1 strain (AID 173);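 further: 0% = growth of vehicle-only control cultures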; conditions: S. cerevisiae sgs1 mutant, active compounds read high
# Outline: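 Each compound was added to cultures of the altered yeast strain. Growth was recorded, and inhibition was derived by comparison with vehicle controls.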
# [14] = NCI Yeast Anticancer Drug Screen. Data for the mlh1 rad18 strain (AID 175); conditions: S. cerevisiae mlh1 rad18 strain growth inhibition, active compounds read high
# Outline: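 Genetically defined yeast (DNA repair-deficient) exposed to compounds; growth inhibition determined relative to vehicle.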
# [15] = NCI Yeast Anticancer Drug Screen. Data for the rad18 strain (AID 177); conditions: S. cerevisiae rad18 mutant growth inhibition, active compounds read high
# Outline: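 Vehicle-treated cultures served as the baseline for scoring compound-induced growth inhibition in DNA-repair-mutant yeast.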
# [16] = at 5.0 µM (retest, dose inferred, filed as 0.5)
# [17] = at 50.0 µM (retest, dose inferred, filed as 5.0)
smiles,measurement,setting,value
O=C1c2ccccc2C2CCC1c1ccccc12 (stereo unspecified),growth inhibition,[1]; at 1.2 µM,-12%
same,growth inhibition,[1]; at 3.7 µM,-14%
same,growth inhibition,[1]; at 11.0 µM,-13%
same,growth inhibition,[1]; at 33.0 µM,-6%
same,growth inhibition,[1]; at 100.0 µM,97% (active)
same,growth inhibition,[2]; at 1.2 µM,1%
same,growth inhibition,[2]; at 3.7 µM,-4%
same,growth inhibition,[2]; at 11.0 µM,-2%
same,growth inhibition,[2]; at 33.0 µM,50%
same,growth inhibition,[2]; at 100.0 µM,68%
same,growth inhibition,[3]; at 1.2 µM,-12%
same,growth inhibition,[3]; at 3.7 µM,6%
same,growth inhibition,[3]; at 11.0 µM,5%
same,growth inhibition,[3]; at 33.0 µM,17%
same,growth inhibition,[3]; at 100.0 µM,97% (active)
same,growth inhibition,[4]; at 1.2 µM,-19%
same,growth inhibition,[4]; at 3.7 µM,-5%
same,growth inhibition,[4]; [16],0%
same,growth inhibition,[4]; at 11.0 µM,3%
same,growth inhibition,[4]; at 33.0 µM,20%
same,growth inhibition,[4]; [17],-29%
same,growth inhibition,[4]; at 50.0 µM,62.9%
same,growth inhibition,[4]; at 100.0 µM,94% (active)
same,growth inhibition,[5]; at 1.2 µM,-24%
same,growth inhibition,[5]; at 3.7 µM,-14%
same,growth inhibition,[5]; [16],-6%
same,growth inhibition,[5]; at 11.0 µM,3%
same,growth inhibition,[5]; at 33.0 µM,12%
same,growth inhibition,[5]; [17],-19%
same,growth inhibition,[5]; at 50.0 µM,-6.1%
same,growth inhibition,[5]; at 100.0 µM,98% (active)
same,growth inhibition,[6]; at 1.2 µM,-25%
same,growth inhibition,[6]; at 3.7 µM,-24%
same,growth inhibition,[6]; at 11.0 µM,-17%
same,growth inhibition,[6]; at 33.0 µM,-6%
same,growth inhibition,[6]; at 100.0 µM,97% (active)
same,growth inhibition,[7]; [16],-15%
same,growth inhibition,[7]; [17],-7%
same,growth inhibition,[7]; at 50.0 µM,9.45%
same,growth inhibition,[8]; at 1.2 µM,2%
same,growth inhibition,[8]; at 3.7 µM,-5%
same,growth inhibition,[8]; at 11.0 µM,7%
same,growth inhibition,[8]; at 33.0 µM,59%
same,growth inhibition,[8]; at 100.0 µM,98% (active)
same,growth inhibition,[9]; [16],-19%
same,growth inhibition,[9]; [17],13%
same,growth inhibition,[9]; at 50.0 µM,18.3%
same,growth inhibition,[10]; at 1.2 µM,-22%
same,growth inhibition,[10]; at 3.7 µM,-30%
same,growth inhibition,[10]; [16],-32%
same,growth inhibition,[10]; at 11.0 µM,-33%
same,growth inhibition,[10]; at 33.0 µM,33%
same,growth inhibition,[10]; [17],89% (active)
same,growth inhibition,[10]; at 50.0 µM,7.05%
same,growth inhibition,[10]; at 100.0 µM,97% (active)
same,growth inhibition,[11]; at 1.2 µM,-1%
same,growth inhibition,[11]; at 3.7 µM,-11%
same,growth inhibition,[11]; at 11.0 µM,4%
same,growth inhibition,[11]; at 33.0 µM,0%
same,growth inhibition,[11]; at 100.0 µM,97% (active)
same,growth inhibition,[12]; at 1.2 µM,-3%
same,growth inhibition,[12]; at 3.7 µM,6%
same,growth inhibition,[12]; at 11.0 µM,14%
same,growth inhibition,[12]; at 33.0 µM,28%
same,growth inhibition,[12]; at 100.0 µM,94% (active)
same,growth inhibition,[13]; at 1.2 µM,-12%
same,growth inhibition,[13]; at 3.7 µM,-18%
same,growth inhibition,[13]; at 11.0 µM,-18%
same,growth inhibition,[13]; at 33.0 µM,18%
same,growth inhibition,[13]; at 100.0 µM,96% (active)
same,growth inhibition,[14]; [16],-45%
same,growth inhibition,[14]; [17],26%
same,growth inhibition,[14]; at 50.0 µM,10.6%
same,growth inhibition,[15]; at 1.2 µM,-40%
same,growth inhibition,[15]; at 3.7 µM,-30%
same,growth inhibition,[15]; at 11.0 µM,-38%
same,growth inhibition,[15]; at 33.0 µM,-26%
same,growth inhibition,[15]; at 100.0 µM,96% (active)
CCCCCCCCCCCCCCCCOCC(Cl)COP(=O)(O)OP(=O)(O)OCC1OC(n2cnc3c(N)ncnc32)C(O)C1O (stereo unspecified),growth inhibition,[1]; at 1.2 µM,21%
same,growth inhibition,[1]; at 3.7 µM,35%
same,growth inhibition,[1]; at 11.0 µM,46%
same,growth inhibition,[1]; at 33.0 µM,54%
same,growth inhibition,[1]; at 100.0 µM,51%
same,growth inhibition,[2]; at 1.2 µM,20%
same,growth inhibition,[2]; at 3.7 µM,24%
same,growth inhibition,[2]; at 11.0 µM,43%
same,growth inhibition,[2]; at 33.0 µM,67%
same,growth inhibition,[2]; at 100.0 µM,97% (active)
same,growth inhibition,[3]; at 1.2 µM,15%
same,growth inhibition,[3]; at 3.7 µM,14%
same,growth inhibition,[3]; at 11.0 µM,55%
same,growth inhibition,[3]; at 33.0 µM,68%
same,growth inhibition,[3]; at 100.0 µM,85% (active)
same,growth inhibition,[4]; at 1.2 µM,14%
same,growth inhibition,[4]; at 3.7 µM,28%
same,growth inhibition,[4]; [16],49%
same,growth inhibition,[4]; at 11.0 µM,75% (active)
same,growth inhibition,[4]; at 33.0 µM,86% (active)
same,growth inhibition,[4]; [17],93% (active)
same,growth inhibition,[4]; at 50.0 µM,54.4%
same,growth inhibition,[4]; at 100.0 µM,86% (active)
same,growth inhibition,[5]; at 1.2 µM,14%
same,growth inhibition,[5]; at 3.7 µM,6%
same,growth inhibition,[5]; [16],36%
same,growth inhibition,[5]; at 11.0 µM,19%
same,growth inhibition,[5]; at 33.0 µM,11%
same,growth inhibition,[5]; [17],73% (active)
same,growth inhibition,[5]; at 50.0 µM,33.4%
same,growth inhibition,[5]; at 100.0 µM,47%
same,growth inhibition,[6]; at 1.2 µM,10%
same,growth inhibition,[6]; at 3.7 µM,6%
same,growth inhibition,[6]; at 11.0 µM,29%
same,growth inhibition,[6]; at 33.0 µM,35%
same,growth inhibition,[6]; at 100.0 µM,46%
same,growth inhibition,[7]; [16],74% (active)
same,growth inhibition,[7]; [17],96% (active)
same,growth inhibition,[7]; at 50.0 µM,88.4% (active)
same,growth inhibition,[8]; at 1.2 µM,2%
same,growth inhibition,[8]; at 3.7 µM,2%
same,growth inhibition,[8]; at 11.0 µM,-4%
same,growth inhibition,[8]; at 33.0 µM,24%
same,growth inhibition,[8]; at 100.0 µM,31%
same,growth inhibition,[9]; [16],24%
same,growth inhibition,[9]; [17],79% (active)
same,growth inhibition,[9]; at 50.0 µM,-30.4%
same,growth inhibition,[10]; at 1.2 µM,-12%
same,growth inhibition,[10]; at 3.7 µM,-25%
same,growth inhibition,[10]; [16],10%
same,growth inhibition,[10]; at 11.0 µM,-8%
same,growth inhibition,[10]; at 33.0 µM,9%
same,growth inhibition,[10]; [17],73% (active)
same,growth inhibition,[10]; at 50.0 µM,28.2%
same,growth inhibition,[10]; at 100.0 µM,39%
same,growth inhibition,[11]; at 1.2 µM,-2%
same,growth inhibition,[11]; at 3.7 µM,-3%
same,growth inhibition,[11]; at 11.0 µM,11%
same,growth inhibition,[11]; at 33.0 µM,19%
same,growth inhibition,[11]; at 100.0 µM,57%
same,growth inhibition,[12]; at 1.2 µM,10%
same,growth inhibition,[12]; at 3.7 µM,-1%
same,growth inhibition,[12]; at 11.0 µM,53%
same,growth inhibition,[12]; at 33.0 µM,63%
same,growth inhibition,[12]; at 100.0 µM,78% (active)
same,growth inhibition,[13]; at 1.2 µM,40%
same,growth inhibition,[13]; at 3.7 µM,64%
same,growth inhibition,[13]; at 11.0 µM,93% (active)
same,growth inhibition,[13]; at 33.0 µM,95% (active)
same,growth inhibition,[13]; at 100.0 µM,92% (active)
same,growth inhibition,[14]; [16],36%
same,growth inhibition,[14]; [17],92% (active)
same,growth inhibition,[14]; at 50.0 µM,48%
same,growth inhibition,[15]; at 1.2 µM,-4%
same,growth inhibition,[15]; at 3.7 µM,0%
same,growth inhibition,[15]; at 11.0 µM,22%
same,growth inhibition,[15]; at 33.0 µM,39%
same,growth inhibition,[15]; at 100.0 µM,59%
